# Test results as given in ChEMBL document CHEMBL2218924, “A broad activity screen in support of a chemogenomic map for kinase signalling research and drug discovery” (Biochem J, 2013).
# Experiments:
# [1] = molecular target: Tyrosine-protein kinase SYK (Homo sapiens) (UniProt P43405); conditions: at 10 µM
# [2] = molecular target: T1, Mitogen-activated protein kinase kinase kinase 7 (Homo sapiens) (UniProt O43318); conditions: at 1 µM
# T1 sequence (whole entry): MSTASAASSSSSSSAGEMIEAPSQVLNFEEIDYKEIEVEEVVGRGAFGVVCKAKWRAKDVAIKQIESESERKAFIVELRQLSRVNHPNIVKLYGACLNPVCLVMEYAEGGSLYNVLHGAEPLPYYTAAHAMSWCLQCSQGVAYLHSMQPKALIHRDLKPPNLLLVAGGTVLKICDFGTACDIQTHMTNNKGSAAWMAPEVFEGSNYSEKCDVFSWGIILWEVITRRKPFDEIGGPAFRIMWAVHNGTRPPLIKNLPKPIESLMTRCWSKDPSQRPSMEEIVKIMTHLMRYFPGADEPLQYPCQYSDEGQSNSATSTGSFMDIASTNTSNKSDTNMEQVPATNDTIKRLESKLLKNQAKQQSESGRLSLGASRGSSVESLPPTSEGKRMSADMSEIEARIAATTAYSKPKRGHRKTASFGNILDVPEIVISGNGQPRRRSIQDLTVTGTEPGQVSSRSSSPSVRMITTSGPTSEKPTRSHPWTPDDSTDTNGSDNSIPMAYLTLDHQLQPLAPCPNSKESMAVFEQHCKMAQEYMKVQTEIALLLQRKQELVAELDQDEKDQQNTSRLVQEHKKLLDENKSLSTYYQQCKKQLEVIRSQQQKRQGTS
# [3] = molecular target: T1, Mitogen-activated protein kinase kinase kinase 7 (Homo sapiens); conditions: at 10 µM
# [4] = molecular target: T2, Serine/threonine-protein kinase TAO1 (Homo sapiens) (UniProt Q7L7X3); conditions: at 1 µM
# T2 sequence (whole entry): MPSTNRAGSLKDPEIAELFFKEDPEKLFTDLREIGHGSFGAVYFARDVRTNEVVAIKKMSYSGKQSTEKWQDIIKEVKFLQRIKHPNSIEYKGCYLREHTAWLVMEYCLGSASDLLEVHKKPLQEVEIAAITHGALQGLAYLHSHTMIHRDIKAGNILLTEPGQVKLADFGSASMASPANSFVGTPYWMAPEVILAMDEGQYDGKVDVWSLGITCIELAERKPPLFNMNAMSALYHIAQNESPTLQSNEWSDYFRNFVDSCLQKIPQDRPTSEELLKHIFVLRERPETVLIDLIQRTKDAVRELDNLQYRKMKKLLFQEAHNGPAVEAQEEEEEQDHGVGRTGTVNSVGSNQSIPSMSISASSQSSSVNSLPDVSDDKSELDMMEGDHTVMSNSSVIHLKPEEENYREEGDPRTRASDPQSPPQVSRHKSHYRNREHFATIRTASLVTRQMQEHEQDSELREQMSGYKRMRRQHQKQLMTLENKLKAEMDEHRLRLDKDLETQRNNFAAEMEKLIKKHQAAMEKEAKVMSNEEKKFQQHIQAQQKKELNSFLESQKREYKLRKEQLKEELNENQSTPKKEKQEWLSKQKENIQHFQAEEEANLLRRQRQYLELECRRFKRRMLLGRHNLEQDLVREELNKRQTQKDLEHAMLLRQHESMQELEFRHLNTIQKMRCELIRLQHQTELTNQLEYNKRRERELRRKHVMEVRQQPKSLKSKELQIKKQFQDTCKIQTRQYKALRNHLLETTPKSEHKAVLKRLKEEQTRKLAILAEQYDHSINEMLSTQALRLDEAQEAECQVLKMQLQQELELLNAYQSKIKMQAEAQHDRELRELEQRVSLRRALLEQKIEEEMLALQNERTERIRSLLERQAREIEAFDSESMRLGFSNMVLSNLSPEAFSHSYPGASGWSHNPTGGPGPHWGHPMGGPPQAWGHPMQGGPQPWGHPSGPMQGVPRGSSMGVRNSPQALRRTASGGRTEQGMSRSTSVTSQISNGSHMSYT
# [5] = molecular target: T2, Serine/threonine-protein kinase TAO1 (Homo sapiens); conditions: at 10 µM
# [6] = molecular target: T3, Serine/threonine-protein kinase TAO2 (Homo sapiens) (UniProt Q9UL54); conditions: at 1 µM
# T3 sequence (whole entry): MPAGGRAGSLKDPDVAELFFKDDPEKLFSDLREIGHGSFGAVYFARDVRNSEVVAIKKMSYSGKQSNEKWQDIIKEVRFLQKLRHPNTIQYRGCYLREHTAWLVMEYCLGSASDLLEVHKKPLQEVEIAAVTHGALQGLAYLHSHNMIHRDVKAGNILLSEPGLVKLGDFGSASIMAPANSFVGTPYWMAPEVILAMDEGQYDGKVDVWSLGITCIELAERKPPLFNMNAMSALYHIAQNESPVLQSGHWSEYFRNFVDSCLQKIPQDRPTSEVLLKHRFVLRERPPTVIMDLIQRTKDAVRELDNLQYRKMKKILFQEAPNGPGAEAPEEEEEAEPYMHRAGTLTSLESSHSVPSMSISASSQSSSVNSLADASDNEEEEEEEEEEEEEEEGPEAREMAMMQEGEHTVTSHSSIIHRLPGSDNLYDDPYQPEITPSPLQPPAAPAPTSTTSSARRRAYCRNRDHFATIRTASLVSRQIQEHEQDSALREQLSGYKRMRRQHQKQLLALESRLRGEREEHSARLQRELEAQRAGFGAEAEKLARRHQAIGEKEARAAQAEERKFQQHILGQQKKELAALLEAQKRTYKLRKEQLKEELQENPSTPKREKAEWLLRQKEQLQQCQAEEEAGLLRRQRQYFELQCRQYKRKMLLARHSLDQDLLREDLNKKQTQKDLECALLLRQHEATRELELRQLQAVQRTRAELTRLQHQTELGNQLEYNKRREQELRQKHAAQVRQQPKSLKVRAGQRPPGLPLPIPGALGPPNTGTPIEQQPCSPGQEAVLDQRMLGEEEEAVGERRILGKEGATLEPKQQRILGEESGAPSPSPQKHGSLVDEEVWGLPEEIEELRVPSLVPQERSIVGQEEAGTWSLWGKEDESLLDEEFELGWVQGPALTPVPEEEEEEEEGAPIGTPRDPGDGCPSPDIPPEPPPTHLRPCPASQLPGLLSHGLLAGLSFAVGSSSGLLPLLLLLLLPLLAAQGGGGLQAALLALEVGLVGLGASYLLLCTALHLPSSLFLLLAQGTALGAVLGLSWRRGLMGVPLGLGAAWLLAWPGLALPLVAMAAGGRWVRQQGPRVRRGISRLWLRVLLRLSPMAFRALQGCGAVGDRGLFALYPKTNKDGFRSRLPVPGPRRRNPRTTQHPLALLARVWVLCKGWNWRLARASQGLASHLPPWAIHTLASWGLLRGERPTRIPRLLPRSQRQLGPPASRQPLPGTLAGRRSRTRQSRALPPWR
# [7] = molecular target: T3, Serine/threonine-protein kinase TAO2 (Homo sapiens); conditions: at 10 µM
# [8] = molecular target: T4, Serine/threonine-protein kinase TAO3 (Homo sapiens) (UniProt Q9H2K8); conditions: at 1 µM
# T4 sequence (whole entry): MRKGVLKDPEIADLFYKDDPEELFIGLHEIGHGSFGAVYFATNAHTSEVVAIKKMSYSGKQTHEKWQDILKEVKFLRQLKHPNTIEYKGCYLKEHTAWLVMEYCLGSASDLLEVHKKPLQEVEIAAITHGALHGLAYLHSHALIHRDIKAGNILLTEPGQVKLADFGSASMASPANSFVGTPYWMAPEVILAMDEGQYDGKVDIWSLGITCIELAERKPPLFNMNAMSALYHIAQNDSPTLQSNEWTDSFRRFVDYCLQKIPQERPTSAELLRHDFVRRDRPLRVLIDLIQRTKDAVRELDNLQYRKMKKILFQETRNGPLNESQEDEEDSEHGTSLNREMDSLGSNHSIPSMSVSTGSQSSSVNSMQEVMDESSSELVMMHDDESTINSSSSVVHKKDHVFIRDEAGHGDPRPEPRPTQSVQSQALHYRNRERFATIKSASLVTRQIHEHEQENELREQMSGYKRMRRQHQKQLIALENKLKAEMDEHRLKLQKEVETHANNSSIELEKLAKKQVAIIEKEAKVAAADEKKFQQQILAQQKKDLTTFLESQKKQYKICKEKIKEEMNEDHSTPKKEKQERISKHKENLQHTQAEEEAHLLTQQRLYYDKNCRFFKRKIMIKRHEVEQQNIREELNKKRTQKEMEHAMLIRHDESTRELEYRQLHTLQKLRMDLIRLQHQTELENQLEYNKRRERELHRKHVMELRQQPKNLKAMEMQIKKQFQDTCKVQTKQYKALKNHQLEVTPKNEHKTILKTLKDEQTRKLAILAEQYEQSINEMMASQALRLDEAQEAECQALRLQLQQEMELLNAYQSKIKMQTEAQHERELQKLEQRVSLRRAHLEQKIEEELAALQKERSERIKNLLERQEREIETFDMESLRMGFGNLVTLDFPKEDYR
# [9] = molecular target: T4, Serine/threonine-protein kinase TAO3 (Homo sapiens); conditions: at 10 µM
# [10] = molecular target: T5, Serine/threonine-protein kinase TBK1 (Homo sapiens) (UniProt Q9UHD2); conditions: at 1 µM
# T5 sequence (whole entry): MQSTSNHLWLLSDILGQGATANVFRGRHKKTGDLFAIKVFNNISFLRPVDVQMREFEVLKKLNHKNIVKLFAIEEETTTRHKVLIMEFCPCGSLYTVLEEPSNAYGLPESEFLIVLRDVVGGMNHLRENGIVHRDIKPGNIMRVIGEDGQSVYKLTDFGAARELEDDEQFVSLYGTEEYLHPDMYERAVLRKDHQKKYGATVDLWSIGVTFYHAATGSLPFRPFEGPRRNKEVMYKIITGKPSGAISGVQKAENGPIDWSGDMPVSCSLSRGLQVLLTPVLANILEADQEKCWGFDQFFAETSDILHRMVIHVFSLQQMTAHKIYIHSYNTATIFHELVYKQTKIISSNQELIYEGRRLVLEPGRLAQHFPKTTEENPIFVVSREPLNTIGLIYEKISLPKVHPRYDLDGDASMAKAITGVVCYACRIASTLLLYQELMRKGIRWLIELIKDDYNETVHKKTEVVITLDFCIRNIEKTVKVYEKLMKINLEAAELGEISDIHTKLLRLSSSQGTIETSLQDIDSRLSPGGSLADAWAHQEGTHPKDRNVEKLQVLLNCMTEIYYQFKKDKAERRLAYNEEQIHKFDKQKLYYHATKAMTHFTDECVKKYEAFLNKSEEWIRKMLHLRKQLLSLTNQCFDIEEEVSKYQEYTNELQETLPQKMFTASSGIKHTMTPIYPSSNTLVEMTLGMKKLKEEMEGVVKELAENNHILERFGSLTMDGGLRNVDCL
structure (smiles),measurement,setting,value
O=c1cc(-c2cccc3c2Sc2ccccc2S3)oc(N2CCOCC2)c1,residual activity,[1],90%
same,residual activity,[2],101%
same,residual activity,[3],89%
same,residual activity,[4],107%
same,residual activity,[5],80%
same,residual activity,[6],93%
same,residual activity,[7],90%
same,residual activity,[8],94%
same,residual activity,[9],82%
same,residual activity,[10],99%
